Calls of active or inactive are those of the source.

The source of these data is PubChem BioAssay.

One assay has as its target Albumin (Bos taurus) (UniProt P02769). In words: compounds binding labelled BSA control protein – biochemical, small-molecule microarray, Alexa647 label, 635/667 nm fluorescence, artefact control for SMM control protein annotation, profiling panel (AID 1118).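 Further: score merges 667 nm emission intensity and signal-to-noise per printed compound spot.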 The following applies: BSA-A647 binding, fluorescence 635 nm, higher = more signal.
The nature of assay [1]: probe aXIP binding to arrayed compounds – biochemical, NeuroSMM set, 635/667 nm fluorescence, primary screen (AID 1119).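 Further: probe is the protein aXip251-270 applied at 1 µg/mL to compound-printed slides; binding of probe to printed compounds measured as 667 nm fluorescence plus signal to noise.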 The following applies: small-molecule microarray, higher = more signal, called active from +8 up or from −8 down.
Assay [2] can be described thus: probe aNOTCH3 binding on compound microarray – biochemical, small-molecule microarray, 635/667 nm fluorescence, primary screen (AID 1120).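 Further: probe is a biotin-tagged antibody raised against NOTCH3 rather than NOTCH3 protein; score merges spot fluorescence near 667 nm with spot signal to noise.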 The following applies: higher = more signal.
A short description of assay [3]: probe aNOTCH2 binding on compound microarray – biochemical, small-molecule microarray, 635/667 nm fluorescence, primary screen (AID 1121).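 Further: score merges feature fluorescence read at 667 nm with its signal to noise.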 To be noted: higher = more signal.
Assay [4] addresses Carbonic anhydrase 2 (Homo sapiens) (UniProt P00918). In words: compounds binding carbonic anhydrase 2 – biochemical, small-molecule microarray, Alexa647-labelled CAII, profiling panel (AID 1122). The following applies: CAII-A647 binding fluorescence, higher = more signal.
Assay [5] in a line: COS7 lysate on small-molecule microarray, probe aHis, 635 nm (AID 1123).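 Further: z-score combines 667nm fluorescence intensity with signal-to-noise per printed compound spot.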 The following applies: COS7 cell lysate, fluorescence, higher = more signal.
Assay [6] in a line: probe aLAP1 signal on lysate-treated microarray – cell lysate, small-molecule microarray, COS7 lysate, primary screen (AID 1124).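 Further: lysate comes from COS7 cells expressing LAP1 and is applied at 0.3 µg/mL; score merges spot fluorescence near 667 nm with signal-to-noise over triplicate slides.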 The following applies: probe aLAP1, fluorescence, higher = more signal.
The next assay concerns Sam68 (KHDRBS1). The assay is described as follows: compounds binding KHDRBS1 protein – biochemical, small-molecule microarray, 635 nm fluorescence, primary screen (AID 1125).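 Further: score merges 667 nm channel intensity with signal to noise over triplicate slides.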 The following applies: higher = more signal.
In assay [7] the test system is Chordin-like protein 2 (CHRDL2). In words: compounds binding chordin-like 2 – biochemical, small-molecule microarray, 635 nm fluorescence, primary screen (AID 1126).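 Further: printed compound slides probed with Chrdl2 protein at 4 µg/mL for 1 h at 4 C; score merges 667 nm emission intensity with signal to noise over three replicate slides.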 To be noted: fluorescence 635 nm, higher = more signal.
The target of assay [8] is Concanavalin-A (Canavalia ensiformis) (UniProt P02866). In words: compounds binding concanavalin A lectin – biochemical, small-molecule microarray, Alexa647 label, 635 nm, artefact control for SMM control protein annotation, primary screen (AID 1127).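 Further: z combines 667 nm emission intensity with signal-to-noise across three replicate slides.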 To be noted: ConA-A647 binding fluorescence, higher = more signal.
Chain of Concanavalin-A (Canavalia ensiformis) (P02866 whole entry, looked up): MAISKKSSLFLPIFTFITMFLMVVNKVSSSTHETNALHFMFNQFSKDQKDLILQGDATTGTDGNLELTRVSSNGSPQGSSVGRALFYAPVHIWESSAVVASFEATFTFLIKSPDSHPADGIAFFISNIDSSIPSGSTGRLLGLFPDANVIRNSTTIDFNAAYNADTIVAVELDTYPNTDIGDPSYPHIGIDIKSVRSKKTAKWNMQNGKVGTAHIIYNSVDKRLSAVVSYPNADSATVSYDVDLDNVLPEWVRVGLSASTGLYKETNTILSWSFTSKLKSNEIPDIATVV

Chain of Albumin (Bos taurus) (P02769 whole entry, looked up): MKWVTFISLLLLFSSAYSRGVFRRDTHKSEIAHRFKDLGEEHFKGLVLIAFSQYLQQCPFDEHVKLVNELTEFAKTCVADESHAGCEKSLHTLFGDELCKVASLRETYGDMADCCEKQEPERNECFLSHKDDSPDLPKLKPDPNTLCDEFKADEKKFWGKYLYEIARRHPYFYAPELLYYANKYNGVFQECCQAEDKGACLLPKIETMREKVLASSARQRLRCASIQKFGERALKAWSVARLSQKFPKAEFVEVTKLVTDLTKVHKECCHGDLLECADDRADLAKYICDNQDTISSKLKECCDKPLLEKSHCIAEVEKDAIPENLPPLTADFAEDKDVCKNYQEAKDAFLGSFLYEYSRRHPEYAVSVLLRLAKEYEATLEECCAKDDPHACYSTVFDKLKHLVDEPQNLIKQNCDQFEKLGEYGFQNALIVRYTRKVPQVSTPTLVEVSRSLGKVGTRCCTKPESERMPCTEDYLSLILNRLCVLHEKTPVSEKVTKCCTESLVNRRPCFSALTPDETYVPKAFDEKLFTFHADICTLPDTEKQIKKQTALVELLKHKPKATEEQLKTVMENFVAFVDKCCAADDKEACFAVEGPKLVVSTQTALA

As for `O=c1cccc(C=Cc2ccccc2)o1`, the composite z-score in the assay with Albumin (Bos taurus) was -0.828; in assay [2], -0.178; in [3] it was -0.126; in assay [4], -0.228; in assay [5], -0.386; in [6], 0.224. Moreover, the figures for the composite z-score (in the assay with Sam68 (KHDRBS1); in assay [7]; in [8]) were -0.0848, -1.58 and -0.514, respectively. Moreover, the composite Z-score in assay [1] was 0.0786 (inactive).

Turning to `COCCOC(=O)N1C(=O)[C@@]2(c3cc(C#CC4=CCCCC4)ccc31)[C@H](C(=O)NC[C@H](O)c1ccccc1)[C@H]1C(=O)O[C@H](c3ccccc3)[C@H](c3ccccc3)N1[C@@H]2c1ccc(O)cc1`, the composite z-score amounted to 0.112 with Albumin (Bos taurus); 0.184 in assay [2]; 0.103 in assay [3]; 0.521 in assay [4]; 0.824 in [5]; 0.992 in assay [6]. The composite z-score in the assay on Sam68 (KHDRBS1) is 1.29; in assay [7], 1.12; in assay [8], 1. In addition, in [1], the composite Z-score was 0.0886 (inactive).

For the molecule `COc1ccc(C(=O)Nc2cccc(CN3C(=O)[C@@]4(O[C@@H](CCn5cc(CCO)nn5)[C@H]([Si](C)(C)c5ccc(OC)cc5)[C@H]4C)c4ccccc43)c2)cc1`, the composite z-score with Albumin (Bos taurus) was -0.194; in assay [2], 0.149; in assay [3], -0.084; in assay [4], 0.411; in assay [5] it was 0.733; in [6] it was -0.046. Also, the results for the composite z-score (in the assay on Sam68 (KHDRBS1); in [7]; in [8]) were 1.3, 1.05 and 1.08, respectively. For the same molecule, in assay [1], the composite Z-score is 1.4 (inactive).

For `CCCCC(O)C1C=CC2C(=O)N(C3CCCCC3)C(=O)C2N1Nc1ccc(OC)cc1` (stereo not given), the composite z-score in the assay with Albumin (Bos taurus) was 0.739; in assay [2], 0.11; in assay [3], -0.0894; in [4], 0.511; in [5] it was 1.53; in assay [6], 0.56. In addition, the composite z-score in the assay on Sam68 (KHDRBS1) was 1.19; in assay [7] it was -0.135; in assay [8], 0.8. In assay [1], the composite Z-score was 0.258 (inactive).

For `COc1ccc(C(O)C2C=CC3C(=O)N(C)C(=O)C3N2Nc2ccccc2)cc1OCc1ccccc1` (stereo not given), the composite z-score is 0.878 in the assay with Albumin (Bos taurus); -0.0714 in [2]; -0.0128 in [3]; 0.754 in assay [4]; 1.67 in assay [5]; -0.142 in assay [6]. The composite z-score in the assay on Sam68 (KHDRBS1) was 1.28; in assay [7] it was -0.0441; in assay [8], 0.949. Moreover, in assay [1], the composite Z-score was 0.0582 (inactive).

`COC(=O)[C@@]1(Cc2ccc(OC)cc2)[C@H]2c3cc(C(=O)N4CCCC4)n(Cc4cc(F)cc5c4OCOC5)c3C[C@H]2CN1C(=O)c1ccccc1`: the composite z-score was 0.161 in the assay with Albumin (Bos taurus); 0.58 in [2]; 0.38 in assay [3]; 0.916 in [4]; 2.39 in [5]; -0.429 in assay [6]. The composite z-score in the assay with Sam68 (KHDRBS1) is -0.0061; in [7], -0.974; in assay [8], 0.693. Besides, in [1], the composite Z-score was -0.0345 (inactive).

Turning to `CC(C)C[C@@H]1NC(=O)[C@@H]2C[C@H](C(=O)NCCCCCC[N+](C)(C)C)[C@H](c3ccc(O)cc3)N2C1=O`, the composite z-score with Albumin (Bos taurus) was -0.0787; in assay [2], 0.0562; in [3], -0.189; in assay [4], 0.678; in [5], 1.58; in [6], 0.301. The composite z-score in the assay with Sam68 (KHDRBS1) came out at 1.25; in assay [7], 1.33; in [8], 0.989. For the same molecule, the composite Z-score in [1] is 0.729 (inactive).

As to `CC(C)(C)N1CC=CC23O[C@@H]4/C=C\CCCOC(=O)C4[C@H]2C(=O)N(CCO)[C@@H]3C1=O` (stereo not given in full), the composite z-score is 0.268 with Albumin (Bos taurus); -0.36 in assay [2]; -0.204 in [3]; 0.872 in assay [4]; 0.575 in assay [5]; 0.29 in assay [6]. Besides, the composite z-score in the assay with Sam68 (KHDRBS1) is -0.13; in assay [7], -0.0702; in assay [8] it was -0.0702. In addition, the composite Z-score in assay [1] is 0.103 (inactive).

For `NCCCCCCNC(=O)[C@H]1C[C@H]2C(=O)NCC(=O)N2[C@H]1c1cccc(OCCO)c1`, the composite z-score with Albumin (Bos taurus) is -0.512; in assay [2] it was -0.0311; in [3] it was -0.153; in [4] it was 0.536; in [5] it was 1.07; in assay [6] it was 0.295. Further, the composite z-score in the assay on Sam68 (KHDRBS1) was found to be 1.29; in assay [7], 1.37; in [8] it was 1.1. Besides, the composite Z-score in assay [1] was 0.727 (inactive).

Turning to `CC=CC(O)C1C=CC2C(=O)N(c3ccccc3)C(=O)C2N1Nc1ccc(C(C)C)cc1` (stereo not given), the composite z-score in the assay with Albumin (Bos taurus) is 0.98; in [2] it was 0.271; in assay [3], 0.0751; in assay [4] it was 0.641; in assay [5], 3.26; in [6], 0.3. For the same molecule, the values for the composite z-score (in the assay with Sam68 (KHDRBS1); in [7]; in assay [8]) were 1.3, 0.0045 and 1.11, respectively. In addition, the composite Z-score in assay [1] is 0.609 (inactive).

Take `CC(C)C[C@@H]1NC(=O)[C@H]2C[C@@H](C(=O)NCCCCCNC(=O)CS)[C@@H](c3cccc(OCCO)c3)N2C1=O`: the composite z-score in the assay with Albumin (Bos taurus) is 0.258; in assay [2], 0.191; in assay [3], -0.0358; in assay [4], 0.561; in assay [5] it was 1.32; in assay [6] it was 0.438. In addition, the composite z-score in the assay on Sam68 (KHDRBS1) stood at 1.3; in assay [7] it was 1.39; in assay [8] it was 1. Also, in assay [1], the composite Z-score was -0.014 (inactive).

Regarding `CC(C)c1ccc(NN2C(C(O)c3c(F)cccc3Cl)C=CC3C(=O)N(c4ccccc4)C(=O)C32)cc1` (stereo not given), the composite z-score amounted to 0.913 in the assay with Albumin (Bos taurus); 0.704 in assay [2]; 0.395 in assay [3]; 0.187 in assay [4]; 2.26 in assay [5]; 0.584 in assay [6]. Further, the composite z-score is 1.14 with Sam68 (KHDRBS1), -0.297 in [7] and 1.11 in assay [8]. The composite Z-score in assay [1] is -0.193 (inactive).

On to `COC(=O)[C@@]1(Cc2ccc(F)cc2)[C@H]2c3cc(C(=O)N4CCCC4)n(Cc4cccc5ccccc45)c3C[C@H]2CN1C(=O)c1ccccc1`, for which the composite z-score turned out to be 1.08 with Albumin (Bos taurus); 0.535 in assay [2]; 0.173 in [3]; 0.533 in assay [4]; 3.22 in [5]; 0.513 in assay [6]. The composite z-score is 1.07 in the assay on Sam68 (KHDRBS1), -0.411 in assay [7] and 0.405 in assay [8]. Moreover, the composite Z-score in assay [1] was -0.421 (inactive).

For `O=C1C2C=CC(C(O)c3cccs3)N(Nc3ccccc3F)C2C(=O)N1c1ccccc1` (stereo not given), the composite z-score is 0.512 with Albumin (Bos taurus); -0.0728 in [2]; -0.181 in assay [3]; 0.419 in assay [4]; 1.55 in assay [5]; 0.118 in [6]. The composite z-score with Sam68 (KHDRBS1) is 0.794; in assay [7] it was -0.399; in assay [8], 0.653. For the same molecule, in [1], the composite Z-score is -0.413 (inactive).

For the molecule `O=C1C[C@@](C(=O)NC2CC2)(c2ccc([N+](=O)[O-])cc2)[C@@H](c2ccc(CO)cc2)N1CC12CC3CC(CC(C3)C1)C2`, the composite z-score is 0.374 in the assay with Albumin (Bos taurus); -0.0236 in assay [2]; -0.0091 in [3]; 0.22 in assay [4]; 0.681 in [5]; -0.107 in assay [6]. Further, the figures for the composite z-score (with Sam68 (KHDRBS1); in assay [7]; in [8]) were 0.684, -0.203 and 1, respectively. The composite Z-score in assay [1] was -0.172 (inactive).

Turning to `Cc1ccc([C@H]2[C@H](C(=O)O)[C@H](Sc3ccccc3)[C@@H](C(C)C)N2S(=O)(=O)c2ccc(C)cc2)cc1`, the composite z-score with Albumin (Bos taurus) is 0.907; in assay [2], 0.249; in assay [3] it was 0.0303; in assay [4], 0.66; in assay [5], 2.25; in assay [6] it was 0.722. Besides, the composite z-score with Sam68 (KHDRBS1) is 1.31; in [7], -0.299; in assay [8], 1.09. For the same molecule, the composite Z-score in [1] was 0.497 (inactive).
